Laboratory results reported in the supplement of paper PMC6555819.

Test system: PPARg:RXRa (NR concentration 180 nM, RXRa partner concentration 90 nM)
Test: PBM binding z-score (relative to random genomic background probes); higher = stronger binding; sequences stand for … in GC…GCGATTGACAGCGTAGAATGAAGG
Procedure, shortened: (§1)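 Ligand-free nuclear receptor dimers were applied to custom Agilent 4×180K protein-binding microarrays whose double-stranded probes carried direct-repeat seeds, single-nucleotide variants, half-site ablations and random human genomic background sequences in 34-nt variable regions. Incubation lasted 1 h. Binding z-scores were computed against the random background probes from regression-normalized fluorescence.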

First: TCAGACAGGTGAAGCTAACTCAGGTACGCAGTCG
Second: TAGCCTTGGTCATGCGGGCCAGTATAGTGTCGGC
The PBM binding z-score of the first is higher: 0.519 for the first, -0.423 for the second.

Going from GTACCAAGGTGAATAGGTCGTTAATGAGTAGGCG to GCTTGTAGATCAACGTTAAGAAAGACTAAGCTAA, the PBM binding z-score falls from 1.38 to 0.13.

Compared with TCTTGTAGATCAAAGGGTAAGAAAGCCGAAGCCT, GCTGATAGGTCAACTGATGGTCAGCTAAAGCTCG is lower in PBM binding z-score: 4.4 for the first, 3.41 for the second.

First: CATACAGGGTCAGCTAGGGCAGAGTAGGGACGGC
Second: AGTCAAAGTTCAGGACGATGTAACGTAAAGCACG
The PBM binding z-score of the first is lower: 3.23 for the first, 4.28 for the second.

First: TCTAGTTGGTCACGGTGGTCACACACGACGGGTA
Second: CCGACTGGGGCAAGGTTGCCATAACGCACAGCCA
The PBM binding z-score of the first is lower: 1.15 for the first, 1.87 for the second.

First: CCTAGCGGGCCAGGGTCACTCAAGCATTTCGCTT
Second: AGAATGAGGTTGTACGTAGATCAGGGAAGAAAGT
The PBM binding z-score of the first is higher: 0.585 for the first, 0.188 for the second.

First: AGAATGAGGTTATACGTACATCAGGGAAGAAAGT
Second: TGGAGTAGGTTAGGGGCATTCAGAATGGCGTCGA
The PBM binding z-score of the first is higher: 2.46 for the first, 2.21 for the second.

First: CCTACTGGGCCATTCAGAGGCCATTGATCATATG
Second: ATATGTAGGTTACGGGTCATTCAGGTTGGTTCGC
The PBM binding z-score of the first is lower: 0.541 for the first, 9.4 for the second.

Going from TCGAGTAGGTTAGGGGTATTCAGAATGGCGTCGA to CCTAGTTCGTCAAGGTCACACACGCTATAGGTAC, the PBM binding z-score rises from 2.37 to 2.52.

Compared with TCTTTTAGTTGATTAGGGCAACCGAAACAGCGGA, GCTAGCAGGGCATTTGGGTCACTCAATGACGGGC is higher in PBM binding z-score: 0.152 for the first, 1.28 for the second.

First: TGAATGAGGTTATAAGATCGGGGAACGTTGCAAA
Second: CGTCCCAGGTCAGAGAGGTCAGTGAATGCCGAGT
The PBM binding z-score of the first is lower: 0.897 for the first, 2.21 for the second.

First: CAAACTAGGGCAAAGGTCAAAGTCGAGCCAACCA
Second: CGAACTAGGTCATTGACGGGACAGTGAATAGTAA
The PBM binding z-score of the first is higher: 13.2 for the first, 7.48 for the second.

Going from TCTTGTAGATCAACAGGCGGTTAAGAAAGATCGA to ACTATTAGGTGACTTAGGGCAACCGATACGACGC, the PBM binding z-score rises from -0.161 to 1.85.

First: TCTGCTACGTCAGTTGGTCAGCTAACGAGCTGCC
Second: CTCGAAAGGTCGTGCTCAAGTGAGTATACCAAAC
The PBM binding z-score of the first is lower: -0.674 for the first, 2.57 for the second.

Going from TAGCCTAGGTCATTCAGGGGCCAGGATAGAAAGC to CCTCGGAGGACAACAGGAGGTGAGAGCTGCCAGA, the PBM binding z-score falls from 2.2 to 0.133.

Going from ACAGACAGGTGAGTGAAGGTAATTCAGCTGGACG to CTACCAAGGTGAACAAGCTCGTTGATTACTATTC, the PBM binding z-score falls from 0.499 to 0.332.

Going from TAGCCTAGGTAATGCGGGCCAGTATAGTGTCGGC to CCTCGGAGGACAAAAGGAGGTCAGAGCTGCCAGA, the PBM binding z-score rises from 0.000474 to 0.706.

Compared with GCTTGTAGAGCAAGGTTAAGAAAGACTAAGCTAA, TCATATAGGTAAAAGGAGAAAGTCGGTGTGGTAA is higher in PBM binding z-score: 1.41 for the first, 2.92 for the second.

Compared with TCTAGCAGGCCAGAGGTTCACTCAAGAGGTACGG, TCGAGTAGGTTCGGGGCATTCAGAATGGCGTCGA is lower in PBM binding z-score: 1.43 for the first, -0.622 for the second.

First: TCTATTAGTTGATTAGGGCAACCTAAACAGCGGA
Second: ATACCAAAGTGATCGTGAGGTCGTTGATACTAAC
The PBM binding z-score of the first is lower: 0.209 for the first, 0.235 for the second.

Test system: PPARg:RXRa 270nM:90nM, anti-RXR (NR concentration 270 nM, RXRa partner concentration 90 nM)
Test: as above
Procedure, shortened: as §1

First: TCAGACAGGTGAAGCTAACTCAGGTACGCAGTCG
Second: TAGCCTTGGTCATGCGGGCCAGTATAGTGTCGGC
The PBM binding z-score of the first is higher: 1.5 for the first, -0.768 for the second.

First: GTACCAAGGTGAATAGGTCGTTAATGAGTAGGCG
Second: GCTTGTAGATCAACGTTAAGAAAGACTAAGCTAA
The PBM binding z-score of the first is higher: 1.71 for the first, -0.0429 for the second.

First: TCTTGTAGATCAAAGGGTAAGAAAGCCGAAGCCT
Second: GCTGATAGGTCAACTGATGGTCAGCTAAAGCTCG
The PBM binding z-score of the first is higher: 5.99 for the first, 4.06 for the second.

Compared with CATACAGGGTCAGCTAGGGCAGAGTAGGGACGGC, AGTCAAAGTTCAGGACGATGTAACGTAAAGCACG is higher in PBM binding z-score: 3.05 for the first, 4.75 for the second.

First: TCTAGTTGGTCACGGTGGTCACACACGACGGGTA
Second: CCGACTGGGGCAAGGTTGCCATAACGCACAGCCA
The PBM binding z-score of the first is lower: 2.15 for the first, 2.77 for the second.

First: CCTAGCGGGCCAGGGTCACTCAAGCATTTCGCTT
Second: AGAATGAGGTTGTACGTAGATCAGGGAAGAAAGT
The PBM binding z-score of the first is higher: 1.45 for the first, 0.124 for the second.

Going from AGAATGAGGTTATACGTACATCAGGGAAGAAAGT to TGGAGTAGGTTAGGGGCATTCAGAATGGCGTCGA, the PBM binding z-score rises from 2.42 to 3.05.

Compared with CCTACTGGGCCATTCAGAGGCCATTGATCATATG, ATATGTAGGTTACGGGTCATTCAGGTTGGTTCGC is higher in PBM binding z-score: 0.6 for the first, 8.21 for the second.

Compared with TCGAGTAGGTTAGGGGTATTCAGAATGGCGTCGA, CCTAGTTCGTCAAGGTCACACACGCTATAGGTAC is lower in PBM binding z-score: 3.55 for the first, 3.46 for the second.

Going from TCTTTTAGTTGATTAGGGCAACCGAAACAGCGGA to GCTAGCAGGGCATTTGGGTCACTCAATGACGGGC, the PBM binding z-score falls from 2.66 to 1.08.

Going from TGAATGAGGTTATAAGATCGGGGAACGTTGCAAA to CGTCCCAGGTCAGAGAGGTCAGTGAATGCCGAGT, the PBM binding z-score rises from 1.59 to 2.76.

First: CAAACTAGGGCAAAGGTCAAAGTCGAGCCAACCA
Second: CGAACTAGGTCATTGACGGGACAGTGAATAGTAA
The PBM binding z-score of the first is higher: 10.9 for the first, 6.38 for the second.

First: TCTTGTAGATCAACAGGCGGTTAAGAAAGATCGA
Second: ACTATTAGGTGACTTAGGGCAACCGATACGACGC
The PBM binding z-score of the first is lower: 1.12 for the first, 1.34 for the second.

First: TCTGCTACGTCAGTTGGTCAGCTAACGAGCTGCC
Second: CTCGAAAGGTCGTGCTCAAGTGAGTATACCAAAC
The PBM binding z-score of the first is lower: 0.0272 for the first, 3.77 for the second.

Going from TAGCCTAGGTCATTCAGGGGCCAGGATAGAAAGC to CCTCGGAGGACAACAGGAGGTGAGAGCTGCCAGA, the PBM binding z-score falls from 2.42 to -0.73.

First: ACAGACAGGTGAGTGAAGGTAATTCAGCTGGACG
Second: CTACCAAGGTGAACAAGCTCGTTGATTACTATTC
The PBM binding z-score of the first is lower: 0.152 for the first, 0.345 for the second.

Compared with TAGCCTAGGTAATGCGGGCCAGTATAGTGTCGGC, CCTCGGAGGACAAAAGGAGGTCAGAGCTGCCAGA is higher in PBM binding z-score: -0.669 for the first, 1.21 for the second.

Going from GCTTGTAGAGCAAGGTTAAGAAAGACTAAGCTAA to TCATATAGGTAAAAGGAGAAAGTCGGTGTGGTAA, the PBM binding z-score rises from 2.77 to 4.79.

Going from TCTAGCAGGCCAGAGGTTCACTCAAGAGGTACGG to TCGAGTAGGTTCGGGGCATTCAGAATGGCGTCGA, the PBM binding z-score falls from 2.96 to 0.0439.

First: TCTATTAGTTGATTAGGGCAACCTAAACAGCGGA
Second: ATACCAAAGTGATCGTGAGGTCGTTGATACTAAC
The PBM binding z-score of the first is higher: 1.95 for the first, 0.258 for the second.
